Compounds with a hit are over-represented: about 2.9% of the library has one in this group of screens.
IP6K1 inhibitor: IP6K1 kinase inhibition; Q92551; IP6K1 kinase, ADP-Glo luminescence, 2 h; stronger effect = lower value; activity change, % (series mostly up to about 58 µM); actives 0.81% (n = 140,000); AID 1645851; in the data active means activity change below about -25%; further: on the % scale 0 is the no-effect control and ±100 the full control effect
Target sequence (Q92551 whole entry, looked up): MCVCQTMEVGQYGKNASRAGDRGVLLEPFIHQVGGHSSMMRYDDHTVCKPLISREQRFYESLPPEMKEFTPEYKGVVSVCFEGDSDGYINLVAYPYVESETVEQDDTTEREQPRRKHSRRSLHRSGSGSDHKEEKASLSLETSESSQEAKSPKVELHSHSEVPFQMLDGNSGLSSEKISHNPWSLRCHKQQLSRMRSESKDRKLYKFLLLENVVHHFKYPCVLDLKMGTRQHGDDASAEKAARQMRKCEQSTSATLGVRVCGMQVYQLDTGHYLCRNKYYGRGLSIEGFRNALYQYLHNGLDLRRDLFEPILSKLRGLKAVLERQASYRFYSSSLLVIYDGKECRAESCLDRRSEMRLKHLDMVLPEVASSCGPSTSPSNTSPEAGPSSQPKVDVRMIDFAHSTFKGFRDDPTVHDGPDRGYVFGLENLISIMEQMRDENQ
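ADP-Glo luminescence measures ADP made by human IP6K1 during a 2 h RT reaction with ATP/IP6 (mix at 1.3 mM/130 uM); top library doses 57.5 and 19.1 uM final.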
SNCA expr inhib: SNCA gene expression inhibition; Potency, µM (titrated, usually from 57.2 µM), inactives show top-dose activity change, negative = inhibition, most hits filed as inhibitors; actives 0.17% (n = 140,000); AID 1671194; HEK-293 SNCA-luciferase knock-in, luminescence, 24 h;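 further: potency means the concentration at half of the fitted maximal effect; plate controls were DMSO cells for no effect and cell-free wells for full effect; nearly all actives have a fitted effect of over 45% in size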
HEK293 viab: reduces viability of HEK-293 SNCA reporter cells | HEK-293-SNCA-luc viability, GF-AFC fluorescence, 24 h | actives 0.12% (n = 150,000) | AID 1671193 | Potency, µM (series often up to 57.1 µM), for the others: at the top dose activity change, negative = cytotoxicity, most hits filed as cytotoxic;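 further: potency means the concentration at half of the fitted maximal effect; 0% = DMSO-treated cells and -100% = medium-only wells without cells; nearly all actives have a fitted effect of over 30% in size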
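HEK-293-SNCA-luc cells (1500/well) plated 24 h, then exposed 24 h to a dilution series; GF-AFC added 30 min at 37C, fluorescence 405/540 nm; normalised to medium-only and DMSO wells, Hill fit.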
KDM5B inh: inhibitors of human KDM5B histone demethylase; Q9UGL1; KDM5B demethylase, FDH-coupled NADH fluorescence (FDH is formaldehyde dehydrogenase); Potency, µM (doses to about 57.7 µM), usual class: inhibitors; actives 2.6% (n = 220,000); AID 1347165; further: potency means the concentration at half of the fitted maximal effect; 0% is about no effect; nearly all actives have a fitted effect of over 70% in size
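Measured: NADH fluorescence change, 30 min, RT. System: KDM5BΔAP 200 nM final, H3K4me3 peptide, α-KG, Fe(II), ascorbate, NAD⁺ plus FDH, pH 7.5 HEPES. Compounds: titrated, 10 min pre-incubation with enzyme.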
IP6K1 conf: human IP6K1 inhibition, confirmatory; shares compounds with IP6K1 inhibitor; recombinant IP6K1 kinase, ADP-Glo luminescence, 2 h; Potency, µM (doses to about 49 µM), without a hit: at the top dose activity change, negative = inhibition, usual class: inhibitors; actives 13% (n = 1,200); AID 1645852; further: potency means the concentration at half of the fitted maximal effect; on the % scale 0 is the no-effect control and ±100 the full control effect; nearly all actives have a fitted effect of over 65% in size
Starred values were filed as active, the others as inactive; i = inactive; ? = inconclusive; nt = no result given; ! = a repeat was not active; [ ] = remark or other dose. Unless noted, the call rests on the fitted dose curve; in most records, active means well fitted curve in the direction sought with a large enough effect; inconclusive means small, poorly fitted or top-dose-only effect, or another doubt; inactive means no such curve, though single readings can be large; an effect the other way counts as inactive or inconclusive.

SMILES	IP6K1 inhibitor	SNCA expr inhib	HEK293 viab	KDM5B inh	IP6K1 conf
Cc1ccc(S(=O)(=O)N2CCCCC2)cc1NC(=O)CSc1nc(Cc2ccccc2)c(C)[nH]1	nt	nt	nt	i	nt
CCc1cnc2c(c1SCCC(C)C)c(=O)n(C)c(=O)n2C	-28.2*	0.2%	5.2%	i	-17.5%
CCc1cccc(N2C(=O)CS(=O)(=O)C23C(=O)N(Cc2cccc(C)c2)c2ccccc23)c1 (centres undefined)	nt	nt	nt	i	nt
COc1ccc(-c2nc(CSCC(=O)N3CCN(c4cccc(C)c4C)CC3)c(C)o2)cc1OC	-26.3*	-14.5%	?	?	-8.2%
Cc1cccc(Nc2c3c(nc4nncn24)CCC3)c1C	-26.9*	47.8%	-9.1%	i	-2.7%
COCCc1nn2c(=O)cc(COC(=O)c3ccccc3C)nc2s1	6.2	163.4%	0.0%	i	nt
CN(C)CCNC(=O)c1cccnc1N1CC2CC(C1)[C@H]1CCCC(=O)N1C2 (some centres undefined)	6.5	4.4%	18.1%	?	nt
CN(C)c1ccc(CN2CCNc3cnc(-c4ccccc4)cc3C2)cc1	-13.6	29.1%[87.6 µM]	-13.2%[87.6 µM]	?	nt
CCOC(=O)c1cccc(NC(=O)N2Cc3ccccc3Oc3ncccc32)c1	-32.8*	-8.5%	?	?	-21.2%
CC(C)C[C@@H]1N[C@H](C(=O)N2CCN(C)CC2)Cc2cn(Cc3nccn3C)c3cccc1c23	-10.6	5.5%	1.2%	?	nt
CC(C)Cn1nc2n(c1=O)CCN(S(=O)(=O)Cc1ccccc1)CC2	-0.8	11.1%	?	i	nt
O=C(NCc1ccc2c(c1)OCO2)C1CCN(Cc2ccccc2-c2ccccc2F)CC1	8.4	nt	nt	nt	nt
COC(=O)c1c(NC(=O)C(=O)NCc2cccnc2)sc2c1CC(C)(C)OC2	nt	nt	nt	i	nt
CCOC(=O)C1CCN(C(=O)Cn2nc(C)n3c(cc4cc(C)ccc43)c2=O)CC1	-35.4*	-18.4%	-8.9%	?	-25.0%
O=C(Cc1ccccc1)Nc1sc2c(c1C(=O)Nc1cccc(Cl)c1)CCCCC2	-28.9*	10.7%	-12.0%	i	3.4%
Cc1ccc(N2CCN(C(=O)CCc3ccnc(N4CCOCC4)c3)CC2)cc1	19.4	3.5%	-4.1%	i	nt
Fc1cc(F)cc(CNc2ncncc2-c2nc(-c3ccccc3)no2)c1	2.2	-10.5%	8.3%	?	nt
COc1ccc(-c2ccc3nc(-c4ccc(C)c(F)c4)oc3c2)c(OC)c1OC	-1.2	-3.4%	8.1%	i	nt
COC(=O)CSc1nc2c(cnn2-c2ccc(F)cc2)c(=O)[nH]1	-31.7*	4.5%	-6.0%	i	?
COc1ccc(N2CCN(C(=O)C3CCN(S(=O)(=O)c4cnc[nH]4)CC3)CC2)cc1	-28.6*	5.1%	-9.1%	i	13.0%
COCCOc1ccc2c(n1)CCN(C(=O)CCC1CCCC1)C2	4.3	24.6%	-6.1%[12.5 µM]	i	nt
CCOC(=O)c1c(-c2ccccc2)csc1NC(=O)c1cc(=O)c2cc(Cl)ccc2o1	nt	nt	nt	i	nt
Nc1ccc(C(=O)O)c(O)c1	-74.0*	0.0%[25.6 µM]	-9.8%[23.9 µM]	nt	13.7%
COc1cccc(NC(=O)CC2C(=O)OCCN2Cc2ccccc2)c1 (centres undefined)	-48.4*	6.3%	9.0%	i	-2.2%
COC(=O)c1c(SC)nc2ccccc2c1OCc1ccccc1Cl	-26.1*	-12.5%	-1.3%	i	-7.3%
SMILES	IP6K1 inhibitor	SNCA expr inhib	HEK293 viab	KDM5B inh	IP6K1 conf
CC(=O)N1Cc2ccccc2CC2(CCCN(Cc3cccnc3)C2)C1 (centres undefined)	6.2	-21.5%	8.3%	i	nt
CS(=O)(=O)NCC(=O)O	nt	nt	nt	i	nt
c1ccc(-c2noc(-c3cncnc3NCc3cccs3)n2)cc1	-12.2	7.6%	1.6%	?	nt
Cc1ccc(/C=C/c2onc(C)c2S(=O)(=O)N2CCC(C(=O)N3CCOc4ccccc43)CC2)cc1	24.5	15.7%	-1.6%	i	nt
COCc1cc(C)nc2sc3c(c12)NC(c1ccccc1C(=O)O)N(c1ccc(OC)cc1)C3=O (centres undefined)	-30.7*	81.8%	17.6%	?	-1.9%
CCCS(=O)(=O)Nc1ccc(F)c(C(=O)c2c[nH]c3ncc(Cl)cc23)c1F	-31.1*	12.1µM*	?	nt	?
COc1ccc(NC(=O)CN2CCN(S(=O)(=O)c3ccc(Br)cc3)CC2)cc1	-29.5*	14.2%	-0.4%	i	-14.5%
Cc1ccc2c(c1)N(C(=O)N1CCC(C(=O)NCCC3=CCCCC3)CC1)CC(C)O2 (centres undefined)	-38.9*	-4.6%	3.8%	i	-10.7%
O=C(Nc1ccccc1-c1cn2c(CN3CCNCC3)csc2n1)c1cnc2ccccc2n1	-28.5*	7.3%	?	nt	?
O=C(Cn1nc2c(cc1=O)CCCC2)Nc1ccc(F)c(F)c1F	8.3	12.1%	-4.0%	i	nt
CCOCCCNc1oc(-c2cccc3ccccc23)nc1C#N	nt	nt	nt	i	nt
COc1ccccc1CCC(=O)N[C@@H]1CN(c2ccncn2)C[C@H]1CN(C)C	-4.6	-7.8%	-10.4%	i	nt
COc1ccc(-c2noc(NCCN(C)C3CCCCC3)n2)cc1	3.6	-9.1%	-13.3%	i	nt
CC(C)Cn1c(=O)c2ccccc2n2c(CCC(=O)NCc3ccc(Cl)cc3)nnc12	-28.3*	5.7%	1.7%	?	-2.8%
Cc1cc(C)n(CC(=O)N2C[C@@H](Oc3ccccc3)C[C@H]2C(=O)N2CCCC2)n1	8.5	23.3%	-17.8%	i	nt
CN(Cc1csc(-c2ccccc2)n1)C(=O)c1ccc2nccn2c1	3.6	11.5%	-12.0%	?	nt
NC(=O)c1ccc(OC2CCN(C(=O)c3ccccc3Cl)CC2)nc1	-4.3	5.1%	6.7%	i	nt
CCOc1cc(-c2ccc(OC(=O)c3ccc(C)cc3)c(OC)c2)cc(=O)c2c(C)oc(C)c12	-26.9*	1.5%	3.6%	?	3.2%
C#CCNC(=O)c1cn2cc(-c3cccc(C(F)(F)F)c3)sc2n1	15.3	-3.7%	-17.5%	nt	nt
CCC(=O)OCCCNc1nc(-c2ccc(Cl)cc2)nc2ccccc12	-25.3*	10.8%	-9.4%	?	?
C/C(=N/Nc1ccccc1C(F)(F)F)c1ccccc1Br	nt	nt	nt	i	nt
CCN(CC)S(=O)(=O)c1ccc2c(c1)N(CC(=O)N1CCN(c3cccc(C(F)(F)F)c3)CC1)C(=O)CO2	-25.0*	-11.9%	-18.5%	i	-1.8%
Cc1ccc(F)c(C(=O)N[C@H](Cc2ccccc2)C2CC(O)C2)c1Cl (some centres undefined)	-34.5*	54.7%	5.8%	i	-11.1%
NC(=O)Cc1c[nH]c2ncc(-c3cccc(CO)c3)cc12	-27.3*	-4.2%[87.6 µM]	3.2%[87.6 µM]	31.6µM*	?
O=C(Nc1ccc(S(=O)(=O)N2CCC(c3nc4ccccc4s3)CC2)cc1)c1ccc(F)cc1	2.6	22.4%	1.1%	i	nt
C=CC(=O)Nc1cc(Nc2ncc(Cl)c(-c3c[nH]c4ccccc34)n2)c(OC)cc1N(C)CCN(C)C	-25.6*	nt	?	nt	?

Assay outcomes as filed in PubChem BioAssay.
